Assay results: PubChem BioAssay AID1626 (SRMLSC, 2009)
The campaign covered roughly 220,000 compounds. About 2,000 (0.91%) were called active. About 2% were inconclusive and are not listed. The list is a sample of the results. Entries with a potency or affinity are not part of this list. A number with no mark means an inactive call. Cut-off read from the data, not from the text of the source: inconclusive = inhibition above about 80% without an active follow-up result; inactive = below that; test concentration not stated here.

assay: M. tuberculosis H37Rv growth inhibitors, H37Rv strain (AID 1626); details: active compounds read high, concentration not given here;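 note: bacteria incubated seven days before Alamar blue readout; 0% = bacteria only wells and 100% = bacteria with antibiotic wells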

SMILES	inhibition [%]
COCCn1c(=O)[nH]c2cc(C(=O)NCC3CCCO3)ccc2c1=O (stereo unspecified)	-10.7
COc1cc(C2NC(=O)NC(C)=C2C(C)=O)ccc1O (stereo unspecified)	5.67
COC(=O)c1ccccc1NC(=O)NCc1cccnc1	2.42
CCCC(C)C(=O)Nc1ccc(Cl)cc1Cl (stereo unspecified)	-6.12
Cc1ccc(NC(=O)CC(=O)NCCN2CCOCC2)cc1	-6.87
CC(=O)c1ccc(OC(C)C)c(CSC(=N)N)c1	-9.08
COc1ccccc1NS(=O)(=O)c1cccc(NC(=S)NCCN2CCOCC2)c1	-2.29
c1ccc2c(Nc3ccc4c(c3)OCCO4)c3c(nc2c1)CCC3	21.9
Cc1ccc2nc3c(c(Nc4ccc5c(c4)OCCO5)c2c1)CCC3	59.8
N#Cc1c(SCC(N)=O)nsc1SCc1ccc(Cl)cc1	-0.48
CSc1snc(SCC(N)=O)c1C#N	-4.47
C/C=C/C(=O)OCC(=O)Nc1cccc(Br)c1	-3.94
COc1ccc(NC(=O)C(C)Sc2nnc3c4c(nc(-c5ccc(OC)cc5)n23)CC(C)(C)OC4)cc1 (stereo unspecified)	4.37
CC(C)CNC(=S)N1CCN(Cc2ccc3c(c2)OCO3)CC1	-8.68
CCC1C(=O)N=C(SCC(=O)Nc2ccccc2)NC1=O (stereo unspecified)	-8
Cc1ccc(NC(=O)c2cc3c(s2)CCCC3)cc1	-5.85
CCC1C(=O)N=C(SCC(=O)Nc2ccc(C(=O)OC)cc2)NC1=O (stereo unspecified)	8.73
CCOC(=O)c1ccc(NC(=O)CNC(=O)c2ccccc2)cc1	0.26
COc1ccc(NC(=O)c2cc3ccccc3o2)cc1	8.56
CCOC(=O)c1ccc(NC(=O)Nc2ccc(F)cc2)cc1	-14.9
CCC(=O)Nc1ccc(NC(=O)c2cc3ccccc3o2)cc1	8.98
COc1ccccc1NC(=O)c1ccc(NC(=O)c2cc3c(s2)CCC3)cc1	0.63
COc1cccc(/C=N/NC(=O)CN(CCc2ccccc2)S(=O)(=O)c2ccc(NC(C)=O)cc2)c1	0.86
COc1ccc(/C=N/NC(=O)c2cccnc2)cc1CN1CCc2cc(OC)c(OC)cc2C1C (stereo unspecified)	1.27
Cc1cc(C)n2nc(C(=O)OCC(=O)c3cc(C)n(CC4CCCO4)c3C)nc2n1 (stereo unspecified)	-11.1
CC(=O)c1ccc(NC(=O)N2C3CCC2CC(O)(c2cccnc2)C3)cc1 (stereo unspecified)	-0.55

SMILES	inhibition [%]
CCOC(=O)c1ccc(-c2ccc(/C=N/NC(=O)CN(c3ccccc3Cl)S(C)(=O)=O)o2)cc1	6.39
NNC(=O)c1cnn(-c2ccccc2)c1-n1cccc1	-3.69
Cc1ccc(NC(=O)C(=O)NCc2ccc(/C=C(/C#N)C(=O)NCc3cccnc3)o2)cc1C	0.05
CCOC(=O)N1CCN(C(=O)CSCC(=O)N=c2sc3ccccc3n2C)CC1	-1.11
CCOC(=O)c1ccc(NC(=O)COC)cc1	79.3
CCCOC(=O)c1ccc(NC(=O)CC(C)(C)C)cc1	-1.14
CCOC(=O)c1ccc(NC(=O)c2cc(F)c(F)cc2Cl)cc1	2.44
CC1CCC/C(=C\Nc2ccc(C(=O)O)cc2)C1=O (stereo unspecified)	-6.3
CCOC(=O)c1ccc(NC(=O)Nc2ccc(Cl)cn2)cc1	-5.47
CCOC(=O)c1ccc(NCc2nc3ccccc3n2C)cc1	51.7
CC1CCC/C(=C\Nc2ccc(O)cc2)C1=O (stereo unspecified)	-13
CCOC(=O)Cc1nc2ccccc2[nH]1	-10.4
Cc1ccc(Nc2nc(C(=O)N3CCC(C(=O)N4CCN(C)CC4)CC3)cs2)cc1	-9.19
O=C(NCC1CCCO1)c1sc2cc(Cl)ccc2c1Cl (stereo unspecified)	10.4
CCN1CCN(C(=O)c2nn(-c3ccc(C)cc3)c(=O)c3c2c2ccccc2n3C)CC1	1.02
CC(=O)c1c(C)[nH]c(C(=O)CSc2nnc(-c3ccccc3)n2Cc2ccc3c(c2)OCO3)c1C	0.21
CN1CCC(N2CCN(c3cccc(C(F)(F)F)c3)CC2)CC1	-9.94
S=c1[nH]nc(Cc2ccccc2)n1-c1ccc(Cl)cc1	-10.8
NNc1nc2ccc(Cl)cc2s1	52.6
Cn1c(=O)c2c(nc(N/N=C/c3cccs3)n2Cc2ccccc2)n(C)c1=O	3.67
CCOC(=O)c1ccc(NC(=O)COc2ccccc2CNCCO)cc1	91.9
O=c1[nH]c(Nc2ccc(F)cc2)cc2ccccc12	3.27
CCOC(=O)c1ccc(NC(=O)CNC(=O)C2CCCCC2)cc1	-1.48
O=c1[nH]c(Nc2ccccc2)cc2ccccc12	-8.22
CCOC(=O)c1ccc(NC(=O)C2CCN(S(=O)(=O)CC)CC2)cc1	51.8
CCOC(=O)c1ccc(NC(=O)COc2ccccc2CNC2CCCC2)cc1	11.1

SMILES	inhibition [%]
CCOC(=O)c1ccc(NC(=O)CCC(=O)OC)cc1	72.2
CCCOC(=O)c1ccc(NC(=O)C(CC)CC)cc1	0.89
COc1ccccc1NC(=O)CCC(=O)N/N=C(/C)c1ccc(C)cc1	0.52
O=C(N/N=C/c1ccccn1)C(=O)N1CCCCCC1	-1.83
O=C(CSc1ncccn1)N1CCCc2ccccc21	-8.67
CCCCN(C(=O)c1c(C)[nH]c(C(=O)OCC)c1C)c1ccccc1	-3.19
COc1ccc(-n2c(=O)c3ccccc3n(CC(=O)c3ccccc3)c2=O)cc1OC	-3.99
C/C(=N\NC(=O)C1CC1(C)c1ccccc1)c1ccco1 (stereo unspecified)	5.62
Cn1ncc(C#N)c1NC(=O)c1nn2cccnc2c1Cl	6.92
Cc1ccc(C(=O)OCC(=O)NCC(F)(F)F)cc1C	9.6
O=C(CC1C(=O)NCCN1CC1CCCCC1)NCCc1ccc(F)cc1 (stereo unspecified)	-4.2
CCOC(=O)c1ccc(NS(C)(=O)=O)cc1	-0.25
COC(=O)Cc1ccc(NC(=O)c2ccc(C(C)(C)C)cc2)cc1	6.95
CCOC(=O)c1ccc(NC(=O)CNC(=O)C23CC4CC(CC(C4)C2)C3)cc1	-2.81
CCOC(=O)c1ccc(NC(=O)CN2C(=O)CNC2=O)cc1	-6.17
Cc1ccc(C)c(NC(=O)Cc2coc3cc4c(cc23)CCC4)c1	9.72
CCOC(=O)Cc1ccc(NC(=O)c2ccccc2Br)cc1	7.37
CC(=O)c1cccc(NC(=O)Cc2coc3cc4c(cc23)CCC4)c1	6.34
CCOC(=O)c1ccc(NC(=O)CN2C(=O)CCC2=O)cc1	-7.66
O=S(=O)(Cc1ccccc1)Cc1cnc(Cl)s1	4.1
CCCOCCc1nnc(N)s1	1.89
Cc1cccc(OCCSc2cc(C)nc(N)n2)c1	6.69
Cc1[nH]c2ccccc2c1/C=C/C(=O)c1ccncc1	6.67
COc1ccc(/C=C/C(=O)c2ccncc2)c2ccccc12	76
O=C(/C=C/c1ccc2c(c1)OCO2)Nc1cccnc1	8.75
CCCCN(CCNP(=O)(OCC)OCC)CP(=O)(OCC)OCC	-3.59

SMILES	inhibition [%]
COc1ccc2nc(N)sc2c1	42
Nc1nc2ccc(O)cc2s1	-4.72
O=C(O)CSC1=NC(=Nc2cccc(Cl)c2)C2(CCCCC2)N1c1ccccc1	5.37
O=C(NC1CC1)C1=C[C@@H](c2ccccc2)C[C@@H](OCc2ccc(CO)cc2)O1	-10.6
COc1ccccc1N1CCN(c2nc3ccccn3c(=O)c2C=O)CC1	-13.2
N#Cc1nc(-c2cccs2)oc1NCc1ccccc1	6.94
C=CCNc1oc(-c2cccs2)nc1C#N	-10.7
CCOC(=O)C1(Cc2ccccc2)CCN(Cc2ccc(COC)o2)CC1	8.15
Cc1cccc(NC(=O)CSc2nnc(-c3ccncc3)n2C)c1	-2.48
COC(=O)c1ccc(N)c(N=CC2=C(O)CC(C)(C)CC2=O)c1	99.2
CCSC1=C(C#N)C(c2cccs2)C(C(=O)OC)=C(C)N1 (stereo unspecified)	-5.12
CCOCCSC1=C(C#N)C(c2cccs2)C(C(C)=O)=C(C)N1 (stereo unspecified)	-2.87
Cc1nc2cc(NC(=O)CCS(=O)(=O)c3ccccc3)ccc2s1	-0.27
Nc1ncnc(Oc2ccccc2F)c1[N+](=O)[O-]	7.09
Cc1ccccc1Oc1ncnc(N)c1[N+](=O)[O-]	-1.2
COc1ccc(NC(=O)C(=O)NCCN2CCN(C(=O)c3ccco3)CC2)cc1	4.1
O=C(COc1ccccc1)Nc1cccc(-c2nc3cc4ccccc4cc3[nH]2)c1	55.3
O=C(Cc1cccs1)Nc1ccc(-c2nc3ccccc3[nH]2)cc1	1.13
O=C(Nc1cccc([N+](=O)[O-])c1)N1CCN(c2ccccc2)CC1	-7.11
CC(=O)c1ccc(NC(=O)N2CCN(c3ccc(C)cc3)C(C)C2)cc1 (stereo unspecified)	0.07
Cc1ccc(NC(=S)NCc2ccccc2)cc1S(=O)(=O)N1CCCCC1	-3.09
CCCn1cnc2c(N)c(C)c(C)cc21	-8.86
Cc1cc2c(ncn2Cc2ccccc2)c(N)c1C	1.64
